Shown are actives, neighbours in structure and some others; about 1.5% of the full set was active somewhere.
TLR9-MyD88 block – TLR9-MyD88 interaction inhibition | hit rate 0.21% among 340,000 | inhibition, % at 4.98 µM | Q9NR96+Q99836 | AID 504734 | CHO BLA complementation TLR9-MyD88, CCF4 FRET ratio;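 active = inhibition above the mean over all tested compounds plus 3 SD, cut at about 21% in these data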;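 also: 0% = DMSO only wells and 100% = clavulanate BLA inhibitor control wells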
TLR4-MyD88 BLA – TLR4-MyD88 interaction inhibition in cells | hit rate 0.18% among 200,000 | inhibition, % at 8.4 µM | HeLa CL3-4 TLR4/MyD88 BLA complementation, FRET ratio; in the data active = inhibition above about 25%;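 also: 0% = vehicle and 100% = reference inhibitor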
NOD2 RIPK2 PPI – blocks binding of human NOD2 to RIPK2; inhibition, % at 4.98 µM; CHO BLA complementation NOD2-RIPK2, CCF4 ratio; hit rate 0.38% among 360,000; in the data active = inhibition above about 21%;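 also: 0% = vehicle only and 100% = reference blocker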
Myeloid diff 2 – myeloid differentiation induction. ER-HoxA9 myeloid progenitors, lysozyme-GFP differentiation, flow cytometry. calls only at 10 µM. hit rate 1% among 360,000;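 active = normalized GFP-positive differentiation at or above the plate's own cutoff, the solvent-only control mean plus 3 SD; inconclusive = no clear call, values can overlap the other calls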;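 also: cells exposed to compound for four days before flow analysis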
NOD2 RIPK2 conf – confirmation of human NOD2-RIPK2 interaction inhibitors. CHO cells, NOD2-RIPK2 BLA complementation, CCF4 FRET. shares compounds with NOD2 RIPK2 PPI. inhibition, % at 4.98 µM. AID 624370. hit rate 70% among 1,200;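 active = mean inhibition across replicates above a set limit taken from the earlier primary screen, cut at about 21% in these data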;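 also: 0% = DMSO-only wells and the high end = clavulanate BLA-blocked wells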
BLA counter – NOD2-RIPK2 counterscreen BLA reporter activity; shares compounds with NOD2 RIPK2 PPI; CHO BLA reporter, CCF4 FRET ratio; inhibition, % at 4.98 µM; hit rate 57% among 1,200;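 active = mean inhibition above the low-control mean inhibition plus three low-control SD, cut at about 11% in these data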;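 also: 0% = DMSO only wells and 100% = clavulanate high control wells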
An asterisk follows results filed as active; i = inactive; ? = inconclusive; . = no result given; + = active, no number; ! = a repeat was not active.

SMILES | TLR9-MyD88 block | TLR4-MyD88 BLA | NOD2 RIPK2 PPI | Myeloid diff 2 | NOD2 RIPK2 conf | BLA counter
Cc1ccc(S(=O)(=O)N2CCCCC2)cc1NC(=O)Cn1ncc(Cl)c(Cl)c1=O | 19.9 | . | 43.7* | ? | 45.4* | 12.4*
Cc1cccc(C)c1NC(=O)C(c1ccc(-c2ccccc2)cc1)n1c(=O)c(-c2cc3ccccc3[nH]2)nc2ccccc21 (stereo not given) | . | . | 42.5* | i | 39.2* | 65.8*
Cc1cccc(C)c1NS(=O)(=O)c1ccc(-c2cnc(C3CC3)o2)cc1 | -2.1 | . | 23.4* | ? | 9.8 | -4.3
CC(=O)Nc1ccc(NC(=O)CSCCc2ccccn2)cc1 | 0.3 | 7.5 | 4.3 | i | . | .
CCc1nc2c(OCc3ccc(OC(F)F)cc3)cccn2c1N(C)C(=O)c1ccc(OC)cc1 | . | . | 2.0 | i | . | .
C#CCNC(=O)C1=C[C@H](c2csc3ccccc23)[C@@H](CCCO)[C@H](OCC)O1 | -3.2 | -2.1 | -5.2 | i | . | .
O=c1c2ccc(F)cc2sn1-c1ccccc1 | 13.8 | . | 36.4* | i | 46.0* | 7.7
S=C(NCCCN1CCOCC1)NCCCN1CCOCC1 | 3.0 | -10.6 | 0.5 | i | . | .
Cc1ccccc1CN(C)CCS(=O)(=O)c1cc(Cl)ccc1Cl | -8.2 | . | 27.9* | i | -2.2 | -3.8
CCCCCNC(=O)C(c1cc2ccccc2o1)n1c(=O)c(-c2ccco2)nc2ccccc21 (stereo not given) | . | . | -11.9 | i | . | .
O=C1/C(=C/c2ccccc2)CN(C(=O)CCN2CCOCC2)C/C1=C\c1ccccc1 | 7.3 | . | 27.5* | . | 30.6* | 2.0
CCCCNc1c(-c2ccc(SC(C)CC)cc2)nc2ccccn12 (stereo not given) | 9.5 | . | 21.7*! | i | 20.4 | 16.2*
O=c1[nH]c2ccccc2nc1Cc1ccccc1 | 7.4 | -3.1 | -2.0 | i | . | .
O=C1O[C@@H](c2ccccc2)C[C@@H](O)[C@H](O)CCCc2ccccc21 | . | . | -2.3 | i | . | .
COCCNC(=S)N(C)[C@H]1C[C@H]2c3cc(-c4ccccc4)ccc3CCN2C(=O)[C@H]1[C@H](C)O | 10.1 | . | -4.2 | i | . | .
CC(C)(C)NC(=O)C(c1ccc(C#N)cc1)n1c(=O)c(-c2cc3ccccc3[nH]2)nc2ccccc21 (stereo not given) | . | . | 53.7* | i | 51.2* | 69.7*
CC(C)(C)NC(=O)C(c1ccnc2ccccc12)n1c(=O)c(-c2ccco2)nc2ccccc21 (stereo not given) | . | . | -7.4 | i | . | .
CC(C)(C)OC(=O)N1CCC(C(=O)N[C@@H](Cc2ccccc2)C(=O)O)(c2ccccc2)CC1 | -3.9 | -8.6 | -6.1 | i | . | .
COc1ccc(S(=O)(=O)NC(=O)C2(C)CCN2C(=O)Cc2ccccc2Cl)cc1 (stereo not given) | . | . | 1.3 | i | . | .
CCNC(=O)C1CCCN(C(=O)c2cnc3ccccc3n2)CC1 (stereo not given) | . | . | -11.4 | i | . | .
CCN(c1ccc(OC)cc1)S(=O)(=O)N1CCCC(C(=O)NCc2ccc(OC(C)C)cc2)C1 (stereo not given) | -20.4 | . | -4.2 | i | . | .
CCN(CC)S(=O)(=O)c1cc(NC(=O)Cn2ncc(Cl)c(Cl)c2=O)ccc1C | 19.3 | . | 21.8* | ? | 34.8* | 8.6
Cc1[nH]n(-c2ccccc2)c(=O)c1CCOC(=O)c1cccc(C(F)(F)F)c1 | -5.3 | 10.7 | 1.2 | i | . | .
O=S1(=O)CC(O)C(O)CS1 (stereo not given) | . | . | -17.2 | i | . | .
OC[C@@H]1[C@@H](c2ccc(Cl)cc2)C(c2cccc(Cl)c2)=NN1c1ccccc1 | 1.7 | . | 34.3* | i | 29.7* | 59.4*
SMILES | TLR9-MyD88 block | TLR4-MyD88 BLA | NOD2 RIPK2 PPI | Myeloid diff 2 | NOD2 RIPK2 conf | BLA counter
Cc1cc(C)c2c(N)c(C(=O)c3ccc(Cl)c(Cl)c3)sc2n1 | -3.0 | 3.1 | -3.8 | i | . | .
O=[N+]([O-])c1ccc(NN=Cc2ccc(O)cc2O)nc1 | 5.0 | . | 21.9* | ? | 8.5 | 15.3*
COc1ccc(CN(C(=O)/C=C/C(=O)c2ccc(OC)cc2O)C(C(=O)NC2CCCCC2)c2ccncc2)cc1 (stereo not given) | -8.6 | -27.7 | 4.3 | i | . | .
O=[N+]([O-])c1ccc(/C=N/NC(=S)Nc2ccc(Cl)cc2Cl)s1 | 6.3 | . | -12.5 | i | . | .
COc1ccc(-c2cc(-c3nc4ccccn4c3NCc3ccccc3)ccc2OC)cc1 | -4.6 | . | 29.1* | i | 20.9 | 5.8
O=[N+]([O-])c1ccc(N/N=C/c2ccccc2)c(F)c1 | 16.6 | 17.1 | 24.1* | i | 27.0* | 29.9*
Cc1cc(Br)ccc1NC(=O)CNC(=O)Cn1ncc(Cl)c(Cl)c1=O | 5.0 | -3.5 | 24.7* | ? | 36.1* | 3.9
Nc1ccc2cc3[nH]c4cc(N)ccc4c3nc2c1 | 10.7 | . | 39.3* | ? | 73.1* | 66.2*
